Screening results (PubChem BioAssay)
Mdm2-MdmX inh: inhibitors of human Mdm2-MdmX association, primary screen, cell-based, luminescence, split luciferase, SaOS-2, uHTS | 330,000 compounds, 3% hits | AID 485346, 2010 | SaOS-2 split-luciferase Mdm2/MdmX complementation | Protein Mdm4 (Homo sapiens) + E3 ubiquitin-protein ligase Mdm2 (Homo sapiens), … | inhibition, % at 8 µM;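 active = inhibition of at least 50% at 8 µM in the primary screen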
SKKanGAS inh: S. pyogenes SKKanGAS growth inhibitors in kanamycin, primary screen, streptokinase expression inhibitor project, SKKanGAS strain, BacTiter-Glo luminescence; 300,000 compounds, 1.3% hits; AID 1662, 2009; 6 h; inhibition, % at 7.5 µM;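 active = mean replicate score, as percent of positive control median, at least 50; inconclusive = mean below 50 but one replicate at or above 50; inactive = mean and every replicate below 50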;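 also: strain carries kanamycin resistance gene driven by streptokinase promoter and grows in 40 µg/ml kanamycin; loss of luminescence reflects streptokinase promoter inhibition or plain growth inhibition; 0% = median of DMSO wells and 100% = positive control at its reference dose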
CSC inhib: cancer stem cell viability inhibitors, primary screen, luminescence | cancer stem cell-like cells viability | inhibition, % at 7.5 µM | 300,000 compounds, 1.1% hits; in the data active = inhibition above about 75%; inconclusive = no clear call, values can overlap the other calls; tested in HMLE shEcad cells
Beta cell apopt: inhibitors of cytokine-induced beta cell apoptosis, primary screen, luminescence | INS-1E cytokine-induced death, ATP luminescence, 48 h; percent of positive-control rescue, neutral wells zero | protection from apoptosis, % (test concentration not listed) | 300,000 compounds, 0.8% hits;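 active = Every replicate reaches about 75%, or at least half do and their mean reaches it too, limit read from the data; inconclusive = At least half of replicates reach the limit but their mean does not; inactive = Under half of replicates reach the limit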;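 also: 0% = cytokine-treated negative control wells and 100% = positive control rescue; higher means more ATP so stronger rescue from cytokine killing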
MPTP inh: mitochondrial permeability transition pore inhibitors, primary screen, biochemical, isolated mouse mitochondria, absorbance. Ca2+ swelling absorbance, 30 min. inhibition, % at 10 µM. 360,000 compounds, 1.4% hits. AID 602449, 2012;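 active = inhibition of 50% or more, scaled per plate between neutral and stimulator controls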;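 also: 0% = DMSO wells given calcium and 100% = 1 mM EGTA wells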
GRIN3A LBD mod: binders of NR3A ligand-binding domain, primary screen, biophysical, differential scanning fluorimetry, uHTS; AID 1259313, 2017; NR3A LBD differential scanning fluorimetry, Tm shift; 0% = protein alone, 100% = glycine-bound protein; Tm shift relative to glycine control, % at 25 µM; Glutamate receptor ionotropic, NMDA 3A (GRIN3A) ligand-binding domain; 340,000 compounds, 2.5% hits;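 active = melting temperature shift of at least 10% of the positive control shift, at one fixed dose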
The depositor's hits bear a star; ? = inconclusive; . = no result given. The list is not random: actives were taken first. Their share in the collection is about 6.9%.

SMILES | Mdm2-MdmX inh | SKKanGAS inh | CSC inhib | Beta cell apopt | MPTP inh | GRIN3A LBD mod
COc1cc(NC(=O)Nc2cccc(Cl)c2)c(OC)cc1NC(=O)CN1CCCCC1 | 39 | 41 | 115* | 8 | 8 | 9
COc1ccccc1NC(=O)Nc1nc(CC(=O)Nc2cc(F)ccc2F)cs1 | 0 | 82* | . | -4 | 0 | 21*
Cc1ccccc1Nc1nc(N)nc(CSc2nc3ccccc3c(=O)n2CCCO)n1 | 18 | 9 | -10 | -8 | -1 | -4
C[C@H](CO)N1C[C@H](C)[C@H](CN(C)Cc2cncnc2)Oc2cc(Br)ccc2S1(=O)=O | . | . | . | . | -3 | .
CCC(C)NC(=O)Cn1cnc2sc(C)c(S(=O)(=O)N3CCN(c4ncccn4)CC3)c2c1=O (configuration not stated) | -8 | -6 | -3 | 1 | 0 | 14*
O=C(Cn1c2c(sc1=O)C1c3ccccc3OCC1CS2)Nc1ccc(Cl)cc1 (configuration not stated) | 34 | 45 | -5 | 5 | 4 | 13*
Cc1cccc2sc(NC(=O)C3CC3)nc12 | -5 | 2 | . | . | 0 | -1
COc1ccc(S(=O)(=O)Nc2ccc3cn[nH]c3c2)cc1C | 14 | 8 | . | -2 | 0 | -3
O=C1c2cccc3c([N+](=O)[O-])ccc(c23)C(=O)N1O | 7 | 79* | 29 | 43 | 1 | 5
O=[N+]([O-])c1cc(Cl)cc2c1nc(NCCO)c1ccccc12 | 17 | 32 | 66 | -2 | 2 | 13*
O=C(O)CCN1C(=O)/C(=C/c2cn(-c3ccccc3)nc2-c2cccs2)SC1=S | 10 | . | . | . | 0 | 29*
CCC(=O)Nc1ccc(Cl)c(NC(=S)NC(=O)c2cc3ccccc3o2)c1 | 40 | -4 | -11 | 9 | 4 | 25*
O=C(NCCc1ccccc1)c1nccc2ccccc12 | -32 | -1 | -3 | 1 | -1 | 3
COc1cccc(/C=C/C(=O)Nc2cccc(C(C)=O)c2)c1OC | -20 | -10 | -2 | -5 | -1 | 15*
CN(C)c1oc(-c2ccc(OCc3ccc(Cl)cc3)cc2)nc1C#N | 19 | 1 | 5 | 1 | 2 | 29*
Cc1ccc(NC(=S)c2nc3ccccc3[nH]2)c(C)c1 | -124 | 82* | 35 | 36 | 0 | -6
O=C(Nc1cccc(Cl)c1Cl)c1cc(S(=O)(=O)NCCc2ccccc2)ccc1F | 7 | 0 | 3 | 2 | 10 | 18*
Cn1c2ccccc2c2cc(/C=N/NC(=O)c3ccc(O)cc3O)ccc21 | 2 | -19 | 10 | 12 | -1 | 30*
Cc1ccc(C(=O)Nc2ncc(Cc3ccccc3)s2)o1 | -104 | 23 | 97* | . | -4 | 3
COc1ccc(CC(=O)NCc2ccccc2)cc1 | 47 | -10 | 62 | -2 | 0 | -1
CN(CC(=O)Nc1ccccc1Br)C(=O)CNC(=O)c1ccc(Oc2ccccc2)cc1 | 17 | 17 | 0 | . | 0 | 1
CCCN1C(=O)/C(=C/c2ccc(C)o2)SC1=Nc1ccc(OCC)cc1 | 38 | -7 | 20 | 4 | -10 | -1
CC(C)(C)C(=O)CSc1nnc(Nc2ccccc2)s1 | -36 | -2 | 0 | 2 | -2 | -2
CC(=O)OCC1=C(C(=O)O)N2C(=O)C(NC(=O)Cn3nc(C(F)F)c(Cl)c3C)C2SC1 (configuration not stated) | 8 | 109* | -5 | -5 | -1 | -1
Cc1cc(NCCCN)nc(-c2ccccc2O)n1 | -7 | -4 | 8 | -4 | 3 | -1
SMILES | Mdm2-MdmX inh | SKKanGAS inh | CSC inhib | Beta cell apopt | MPTP inh | GRIN3A LBD mod
CCOC1=C2[C@@H](CN(S(=O)(=O)c3ccc(C)cc3)[C@H]2c2cccc3ccccc23)[C@H]2C(=O)N(CC)C(=O)[C@H]2C1 | . | . | . | . | -2 | .
Cc1ccc(-c2n[nH]c3c2CCC3)cc1 | 3 | 55* | 2 | -6 | 0 | 3
COc1ccc(N(C(=O)c2ccco2)C(C(=O)NC2CCCC2)c2ccc(N(C)C)cc2)cc1 (configuration not stated) | 24 | 1 | -9 | -3 | -1 | 10*
CCOC(=O)c1ccc(NC(=O)CSc2nnc(NC(=O)c3ccc(S(=O)(=O)N4CCOCC4)cc3)s2)cc1 | -12 | 24 | -8 | -2 | 5 | 37*
O=C(NC(=S)NNC(=O)c1ccco1)c1ccccc1 | 27 | 42 | -3 | 5 | 0 | -1
Cc1ccccc1C(=O)Nc1ccc(C(=O)N/N=C/c2ccc(O)c(Br)c2)cc1 | -30 | -4 | 22 | -3 | 0 | 28*
CCOc1ccc(-c2noc(CCC(=O)NCC3CCCO3)n2)cc1OC (configuration not stated) | -1 | 6 | . | 2 | -1 | 0
Cc1n[nH]c(C)c1CCCCOc1ccccc1F | 23 | 68* | 3 | -10 | 2 | -3
C=CCc1ccccc1Oc1cc(OC)nc(N)n1 | 21 | . | . | . | -3 | 1
Cc1ccc(F)cc1NC(=O)/C=C/c1ccc(S(=O)(=O)N2CCOCC2)cc1 | 13 | . | -9 | 4 | 0 | 15*
C/C(=N\N=C(/N)SC1CC(=O)N(c2ccc(Br)cc2)C1=O)c1cccs1 (configuration not stated) | -25 | 98* | 47 | -12 | 2 | 12*
CCCCn1c(N)c(N(CCOC)C(=O)CCC2CCCCC2)c(=O)[nH]c1=O | -15 | . | -6 | -20 | 0 | -3
Cc1cc(Oc2ccccc2)nc(SCC(=O)Nc2ccccc2)n1 | 8 | 1 | 3 | -2 | 10 | 0
O=C(O)c1ccc(C(=O)C(=O)c2ccccc2)cc1 | 10 | 9 | . | 3 | 0 | -1
CC(=O)Nc1ccc(NC(=O)Nc2ccc(C)c(C)c2)cc1 | 29 | -3 | 5 | -2 | 0 | 13*
